Test results published in PubChem BioAssay (NCI).
About 83,000 compounds went through this panel and 20% of them were active in at least one assay; those are over-represented in the sample as a whole.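 48-hour exposure, single concentration, 96-well plates; percent growth endpoint where 0 means no net growth. Active: below 10.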 Values without a mark were called inactive. Active and inactive are the calls of the source.

System: HL-60(TB) leukemia
Assay: NCI-60 one-dose screen, 48 h (100 = growth as untreated, 0 = no growth, -100 = all killed)
Settings: 10 µM unless noted

Row | Structure (SMILES) | growth
1 | O=C1CC[C@H](c2ccc(O)c3c2C(=O)[C@@H]2O[C@@H]2C3=O)c2cccc(O)c21 | -20.5% (active)
2 | COc1ccc(-c2nnc(N3CCN(C(=O)CN4CCN(c5ccc(OC)cc5)CC4)CC3)nc2-c2ccc(OC)cc2)cc1 | -71.6% (active)
3 | COc1ccc(C(C)C=O)cc1 (stereo not given) | 96.9%
4 | CCN(CC)CCN1C(=O)c2c(c3c4ccccc4[nH]c3c3ccc4ccccc4c23)C1=O | -23.7% (active)
5 | C1Cc2onc(-c3noc4c3CCC4)c2C1 | 103%
6 | Cc1nc2scc(-c3ccccc3)n2c(=O)c1CCO | 112%
7 | CC(C)c1ccccc1NC(=O)N1CCC(C(C)C)CC1 | 105%
8 | C[N+](C)(C)CN1C(=O)c2ccccc2C1=O | 96.1%
9 | CN(C)C(=O)SC1=C(c2c(Cl)cccc2Cl)C(=O)c2ccccc21 | -35.7% (active)
10 | Nc1nc(NC(=O)Nc2ccc(C(=O)O)cc2)nn1-c1ccc(S(N)(=O)=O)cc1 | 102%
11 | COc1ccc(S(=O)(=O)c2ccc(C(N)=O)cc2)cc1NC(=O)c1[nH]c(C)c2c1CCCCC2=O | 4.2% (active)
12 | Cn1c2ccccc2c2c3c(c4c5ccccc5n(CCCCCC#N)c4c21)C(=O)N(O)C3=O | -22.3% (active)
13 | Cc1ccccc1-c1cc(Cc2ccc(F)cc2)c(=O)[nH]n1 | 54.2%
14 | COc1cc(/C=C2\COc3ccc(O)c(O)c3C2=O)cc(OC)c1 | -29.8% (active)
15 | C=CCSSC1N=CNc2nc[nH]c21 (stereo not given) | 32%
16 | CN1CCN(Cc2ccc(NC(=O)c3cncc(C#Cc4cnc(N)c5ncccc45)c3)cc2C(F)(F)F)CC1 | 13%
17 | O=C(Nc1ccc(F)cc1)Nc1ccccc1CNc1nc(Nc2ccc(OCCN3CCCC3)cc2)ncc1Cl | -39.6% (active)
18 | COc1ccc2c(c1)C(=O)CC(c1ccccc1OC)O2 (stereo not given) | 88.2%
19 | NCCCCCCNc1cc(-c2cccc(OC(F)(F)F)c2)nc2ccc(N3CCCC3)cc12 | -60.2% (active)
20 | COc1cc(/C=C/C(=O)c2ccc(Cl)cc2)cc(CN2CCCCC2)c1O | 94.2%

Row | Structure (SMILES) | growth
21 | CCC1=C[C@H]2CN(CCc3c([nH]c4ccccc34)[C@@](C(=O)OC)(c3cc4c(cc3OC)N(C)[C@H]3[C@@](O)(C(=O)OC)[C@H](OC(C)=O)[C@]5(CC)[C@@H]6C[C@@H]6CN6CC[C@]43[C@@H]65)C2)C1 | -33.4% (active)
22 | N#Cc1c(-c2ccccc2)cc(-c2ccccc2)n(CCCCCCC(=O)O)c1=O | 105%
23 | Nc1ccn(C2OC(CO)C(O)C2F)c(=O)n1 (stereo not given) | 105%
24 | Cn1cc(-c2nn3cc(-c4cccs4)nc3s2)c2cc(F)ccc21 | 3.45% (active)
25 | CCN(CC)CC(O)c1cc(-c2ccc(Cl)cc2)nc2cc(Cl)ccc12 (stereo not given) | 17.9%
26 | CC(=O)OC1Oc2ccccc2-c2oc3nc(=N)n(C)c-3cc21 (stereo not given) | 94.4%
27 | Cc1[nH]c(C(=O)Nc2nc3ccc(NC(=O)CCN)cc3s2)c(Cl)c1Cl | 83.8%
28 | COc1ccc(N=Nc2ccc(O)c(=O)cc2)cc1 | -33.2% (active)
29 | Cc1ccc(-c2c3c(N)nc(-c4cccnc4)nc3nc3c2c(C)nn3-c2ccccc2)cc1 | 95.6%
30 | C=CC(=O)N1CC2(CCC(n3nc(-c4ccc(Oc5ccccc5)cc4)c4c(N)ncnc43)CC2)C1 | -38.5% (active)
31 | COc1cc(/C=C2\C(=O)N(CCCOc3cc(O)c4c(=O)cc(-c5ccccc5)oc4c3)c3ccccc32)cc(OC)c1O | 47.2%
32 | COc1cc(C(C)n2cc(-c3ccccc3)nn2)ccc1OC1CCCCC1 (stereo not given) | 43.7%
33 | COc1cc2nc(N3CCCC3)nc(NCc3ccccc3)c2cc1OC | -47.8% (active)
34 | c1ccc(OCCC[P+](c2ccccc2)(c2ccccc2)c2ccccc2)cc1 | -57.3% (active)
35 | COc1cc2c(cc1O)CC[C@@H]1[C@@H]2CC[C@]2(C)[C@@H](OCCCN(C)C)CC[C@@H]12 | -48.5% (active)
36 | COc1ccc(NC(=O)c2ccc(/C=C/C(=O)c3ncc[nH]3)cc2)cc1 | 33.6%
37 | O=S(=O)(NCCNc1nccc(-c2c(-c3cccc(O)c3)nc3occn23)n1)c1cccc(F)c1 | 76.6%
38 | COc1cc(-c2nc(SCCC(C)C)nc(Nc3ccc(S(N)(=O)=O)cc3)c2C#N)cc(OC)c1OC | -18.9% (active)
39 | C#CCNCCN1C(=O)c2ccc3c4c(ccc(c24)C1=O)C(=O)N(CCNCC#C)C3=O | -18.4% (active)
40 | CC/C(=C(/c1ccc(Cl)cc1)c1ccc(OCCCN(C)C)cc1)c1ccc(OC)cc1 | 46.2%
